The record followed here is PubChem BioAssay (Tox21).

Test [1] in a line: qHTS assay for small molecules that induce genotoxicity in human embryonic kidney cells expressing luciferase-tagged ATAD5 (AID 651632). Further: nearly all actives have a fitted effect of over 15% in size. Summed up:
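Quantitative HTS in HEK293T expressing luciferase-tagged ATAD5, whose levels rise upon DNA damage. Exposure ran 16 hr at 37C and 5% CO2, with luminescence read 30 min after Amplite addition at room temperature.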
Background: qHTS replaces the single test concentration by a dilution series.

Test [2] can be described thus: qHTS assay for small molecule agonists of the p53 signaling pathway - cell viability (AID 651633; calls by dose curve; further: nearly all actives have a fitted effect of over 30% in size; further: potency means the concentration at half of the fitted maximal effect). Summed up: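 p53RE-bla cells were treated with compound for 16 hours at 37 C. Cytotoxicity was then measured as CellTiter-Glo luminescence after 30 min at room temperature.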
A short description of test [3]: qHTS assay for small molecule disruptors of the mitochondrial membrane potential - cell viability (AID 720634; calls by dose curve; further: nearly all actives have a fitted effect of over 20% in size; further: potency means the concentration at half of the fitted maximal effect). Summed up: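 ATP-based luminescent viability readout (CellTiter-Glo, 30 min, room temperature) in HepG2 cells multiplexed with the m-MPI membrane potential dye; compound exposure lasted 1 hr at 37 C.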
Test [4] can be described thus: qHTS assay to test for compound auto fluorescence at 590 nm (red) in HepG2 cells (AID 720674). An outline of the steps: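 Seeding: 2,000 HepG2 cells/well, MEM/10% FBS, overnight 37 C. Dosing: compound vs DMSO. Incubation: 1 hr, 37 C, 5% CO2. Read: fluorescence 540 ex/590 em, Rose Bengal sodium as red reference.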
The nature of test [5]: qHTS assay to test for compound auto fluorescence at 535 nm (green) in HepG2 cells (AID 720675).
Test [6] is described as follows: qHTS assay to test for compound auto fluorescence at 460 nm (blue) in HEK293 cells (AID 720678). An outline of the steps: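 HEK293 cells (2,000/well, medium with 10% dialyzed FBS) attached 4-5 hr, then exposed to compound overnight at 37C, 5% CO2. Blue fluorescence read at 405/460 nm, with triamterene as reference fluorophore.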
Test [7] in a line: qHTS assay to test for compound auto fluorescence at 590 nm (red) in HEK293 cells (AID 720679). An outline of the steps:
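HEK293 cells (2,000/well, 10% dialyzed FBS) attached 4-5 hr, then dosed with compound or DMSO and incubated overnight at 37C, 5% CO2. Red fluorescence read at 540/590 nm, Rose Bengal sodium as reference fluorophore.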

Test [8] is described as follows: qHTS assay to test for compound auto fluorescence at 535 nm (green) in HEK293 cells (AID 720680).
Test [9] can be described thus: qHTS assay to test for compound auto fluorescence at 460 nm (blue) in HEK293 cell free culture (AID 720681). An outline of the steps: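 Compounds were added to cell-free DMEM with 10% FBS and fluorescence read directly. The blue channel used 405 nm excitation and 460 nm emission, with triamterene as the reference fluorophore.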
The nature of test [10]: qHTS assay to test for compound auto fluorescence at 535 nm (green) in HEK293 cell free culture (AID 720682). Summed up:
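Green-channel intensity (Ex/Em 485/535 nm) was recorded from compound-treated wells containing only DMEM with 10% FBS. Fluorescein provided the equivalency standard.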

Test [11] is described as follows: qHTS assay to test for compound auto fluorescence at 590 nm (red) in HEK293 cell free culture (AID 720683). An outline of the steps: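 Cell-free wells of DMEM with 10% FBS received compound, and intrinsic fluorescence was read at excitation/emission 540/590 nm. Values expressed as equivalence to Rose Bengal sodium.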
The nature of test [12]: qHTS assay to test for compound auto fluorescence at 590 nm (red) in HepG2 cell free culture (AID 720684). An outline of the steps:
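Auto fluorescence equivalency versus Rose Bengal sodium, red channel Ex/Em 540/590 nm; compounds in cell-free MEM/10% FBS; DMSO vehicle control.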

Test [13] can be described thus: qHTS assay to test for compound auto fluorescence at 535 nm (green) in HepG2 cell free culture (AID 720686).
Test [14] in a line: qHTS assay to test for compound auto fluorescence at 460 nm (blue) in HepG2 cells (AID 720687). An outline of the steps: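 HepG2 cells in MEM with 10% FBS, attached overnight at 37 C, were exposed to compound or DMSO for 1 hr at 37 C, 5% CO2. Blue fluorescence was read at 405/460 nm, with triamterene as reference fluorophore.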
Test [15] can be described thus: qHTS assay for small molecule disruptors of the mitochondrial membrane potential (AID 720635). Further: potency means the concentration at half of the fitted maximal effect. Summed up: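 HepG2 cells exposed to compound 1 hr at 37C, then Mito-MPS dye 30 min. Ratio read of aggregate (540/590 nm) versus monomer (490/535 nm) fluorescence.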
The nature of test [16]: qHTS assay to test for compound auto fluorescence at 460 nm (blue) in HepG2 cell free culture (AID 720685). An outline of the steps:
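Cell-free plates of MEM plus 10% FBS received 23 nL compound or DMSO vehicle; blue-channel (405/460 nm) intensity scored against triamterene as reference fluorophore.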

The target of test [17] is Glucocorticoid receptor (Homo sapiens) (UniProt P04150). The test is described as follows: qHTS assay to identify small molecule agonists of the glucocorticoid receptor (GR) signaling pathway (AID 720691; active means well fitted activation curve with a large enough effect in the signal ratio in the repeat runs, not every such curve was filed as active; the % refers to the signal ratio). Summed up: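 Cells: GR-bla HeLa, endogenous GR with stably integrated GRE-beta-lactamase reporter. Treatment 18 h, 37 C, compounds delivered in DMSO. Detection via LiveBLAzer B/G FRET substrate, 2 h RT, fluorescence intensity.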
Sequence of Glucocorticoid receptor (Homo sapiens) (P04150 whole entry, looked up): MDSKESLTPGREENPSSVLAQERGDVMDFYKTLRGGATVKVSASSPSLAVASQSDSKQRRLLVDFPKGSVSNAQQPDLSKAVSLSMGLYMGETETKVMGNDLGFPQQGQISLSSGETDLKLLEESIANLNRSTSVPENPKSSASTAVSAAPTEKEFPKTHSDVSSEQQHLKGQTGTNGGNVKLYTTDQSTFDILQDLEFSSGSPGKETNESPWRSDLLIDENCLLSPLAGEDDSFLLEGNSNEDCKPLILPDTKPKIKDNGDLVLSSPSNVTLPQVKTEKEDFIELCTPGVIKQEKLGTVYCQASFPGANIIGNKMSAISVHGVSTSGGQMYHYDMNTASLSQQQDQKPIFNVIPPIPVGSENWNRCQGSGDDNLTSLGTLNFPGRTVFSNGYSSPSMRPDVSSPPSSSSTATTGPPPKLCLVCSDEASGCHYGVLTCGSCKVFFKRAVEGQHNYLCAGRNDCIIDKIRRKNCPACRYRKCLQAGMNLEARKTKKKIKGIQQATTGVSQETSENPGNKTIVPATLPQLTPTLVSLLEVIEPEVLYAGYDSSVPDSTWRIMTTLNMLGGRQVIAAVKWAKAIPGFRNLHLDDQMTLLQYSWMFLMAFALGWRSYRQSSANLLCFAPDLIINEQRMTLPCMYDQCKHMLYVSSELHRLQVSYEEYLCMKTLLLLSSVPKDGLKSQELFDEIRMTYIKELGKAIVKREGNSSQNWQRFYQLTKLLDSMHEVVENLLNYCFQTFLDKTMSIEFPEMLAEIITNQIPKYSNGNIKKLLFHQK

The target is the same in test [18]. The test is described as follows: qHTS assay to identify small molecule antagonists of the glucocorticoid receptor (GR) signaling pathway (AID 720692; active means well fitted inhibition curve with a large enough effect in the signal ratio in the repeat runs, not every such curve was filed as active; the % refers to the signal ratio). An outline of the steps: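 Quantitative HTS in antagonist format: HeLa cells expressing endogenous GR and a stably integrated GRE-bla reporter, stimulated with 5 nM dexamethasone (final) alongside test compounds for 18 h.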

A short description of test [19]: qHTS assay for small molecules that induce genotoxicity in human embryonic kidney cells expressing luciferase-tagged ATAD5 - cell viability (AID 651634; calls by dose curve; further: nearly all actives have a fitted effect of over 25% in size; further: potency means the concentration at half of the fitted maximal effect). An outline of the steps: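 After 15.5 hr incubation with compound at 37C, 5% CO2, HEK293T ATAD5-luciferase cells received CellTiter-Fluor reagent; fluorescence intensity was quantified following 30 min at 37C.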

Records with an inconclusive call do not appear. Some structures have more than one record in an assay (separate samples or runs), and their calls can disagree. Active and inactive are the calls of the source. Unless noted, the call rests on the fitted dose curve; in most records, active means well fitted curve in the direction sought with a large enough effect in the repeat runs; inconclusive means weak or mixed curves; inactive means no such curve, though single readings can be large; an effect the other way counts as inactive or inconclusive.
On the % scale 0 is the no-effect control and ±100 the full control effect.

`CN(C)CCN1C(=O)c2ccccc2N(C)c2ccccc21`: the Potency result in test [1], in test [2], in [3], in test [6], in [9] and in test [14] was “inactive” each time. Further, the compound was called inactive in test [4], in [5], in [7], in test [8], in [10] and in test [11]. Moreover, the compound was classed as inactive in [12] and in test [13].
As for `CCCCCC[C@@H](O)C/C=C\CCCCCCCC(=O)O`, the Potency result in [1], in test [3], in test [15], in [6], in test [9] and in test [16] was “inactive” throughout. For the same compound, the Potency result in test [14], in test [17] and in test [18] was “inactive” each time. In addition, in test [2], the Potency is 21.1 µM (active) and inactive. Moreover, the result in test [4], in [5], in test [7], in test [8], in test [10] and in [11] was inactive. In addition, the call in test [12] and in test [13] was inactive.
Turning to `CCOc1ccc(Cc2nccc3cc(OCC)c(OCC)cc23)cc1OCC`, the Potency result in [1], in test [2], in test [3] and in test [17] was “inactive” each time. Besides, the fluorescence, relative to Rose Bengal in test [4] was 0.4% [at 18.6 µM] (inactive). The fluorescence, % of fluorescein control in [5] is 0.127% [at 18.6 µM] (inactive); in test [13] it was 0.0297% [at 18.6 µM] (inactive). For the same compound, in test [6], the fluorescence, % of triamterene was -0.0249% [at 18.6 µM] (inactive). The fluorescence, % of fluorescent control in test [7] was 0.0124% [at 18.6 µM] (inactive); in [9] it was 0.019% [at 18.6 µM] (inactive); in test [11], 0.116% [at 18.6 µM] (inactive); in test [14], -0.0004% [at 18.6 µM] (inactive). In test [8], the fluorescence, % of fluorescein is -0.066% [at 18.6 µM] (inactive). The activity change in test [10] was 0.0026% [at 18.6 µM] (inactive). In addition, the fluorescence, % of Rose Bengal in test [12] is 0.0721% [at 18.6 µM] (inactive).
Take `COc1ncnc(NS(=O)(=O)c2ccc(N)cc2)c1OC`: the Potency entry in test [1], in test [2], in test [3], in test [15], in test [6] and in test [9] was “inactive” each time. Also, the Potency result in test [16] and in test [14] was “inactive” throughout. Besides, the compound was called inactive in test [4], in [5], in test [7], in test [8], in [11] and in test [12]. Also, the compound was called inactive in test [13].
With `C/C=C\C/C=C/CCCCCCCCOC(C)=O`, the Potency entry in test [1], in [19], in [3], in [15], in test [9] and in test [16] was “inactive” throughout. Further, the Potency entry in test [14] was “inactive”. Also, the result in test [5], in test [7], in test [10], in [11], in [12] and in test [13] was inactive.
For the compound `c1ccc2c(c1)CCc1ccccc1N2`, the Potency result in [1], in [2], in test [9], in test [16] and in [14] was “inactive” throughout. Moreover, the Potency in test [3] is 54800 nM (active); in [15], 19400 nM (active). The compound was called inactive in [4], in test [5], in [7], in test [8], in test [10] and in test [11]. The compound was called inactive in test [12] and in test [13].
On to `Cc1cc(=O)c2c(O)c3c(O)cc(=O)c4c3c3c(cc(O)c1c23)C(C)(C)C=4O`, for which the Potency entry in test [1], in test [6], in test [9], in [16] and in test [14] was “inactive” each time. Further, the Potency in test [2] was 1.06 µM (active); in test [19] it was 2660 nM (active); in test [15], 473 nM (active). In addition, the compound was classed as inactive in [4], in test [7], in test [8], in test [11] and in test [12].
In the case of `CCCC(C(=O)OCCN(CC)CC)(c1ccccc1)c1ccccc1`, the Potency entry in [1], in test [2], in test [3], in test [6], in test [9] and in test [14] was “inactive” throughout. Moreover, in [17], the Potency result is “inactive”. Further, the result in [4], in test [5], in [7], in test [8], in [10] and in test [11] was inactive. Besides, the outcome in [12] and in test [13] was inactive.
